The panel holds about 83,000 compounds, 20% with a hit somewhere; the sample as a whole holds those more often.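 Method: cells in 96-well plates; compound added at one concentration; 48 h incubation; percent growth measured; values under 10 scored active.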 A number with no mark means an inactive call. Activity calls are given as the source filed them.
Legend:
Test in all cases: NCI-60 one-dose screen, 48 h (100 = growth as untreated, 0 = no growth, -100 = all killed)
Conditions in all cases: 10 µM unless noted
EKVX NSCLC = tested on: EKVX NSCLC
SN12C renal = tested on: SN12C renal
UO-31 renal = tested on: UO-31 renal
TK-10 renal = tested on: TK-10 renal
ACHN renal = tested on: ACHN renal
CAKI-1 renal = tested on: CAKI-1 renal
A498 renal = tested on: A498 renal
CCRF-CEM leukemia = tested on: CCRF-CEM leukemia
MOLT-4 leukemia = tested on: MOLT-4 leukemia
SR leukemia = tested on: SR leukemia

Row | SMILES | growth (EKVX NSCLC) [%] | growth (SN12C renal) | growth (UO-31 renal) | growth (TK-10 renal) | growth (ACHN renal) | growth (CAKI-1 renal) | growth (A498 renal) [%] | growth (CCRF-CEM leukemia) | growth (MOLT-4 leukemia) | growth (SR leukemia)
1 | Fc1ccc(-c2nnc(/C=C/c3cn(-c4ccccc4)nc3-c3ccccc3)o2)cc1 | 103 | 84.1% | 84.1% | 107% | 90.9% | 84.3% | 111 | 97.1% | 99.3% | 65.7%
2 | CN1CCN(Cc2ccc(NC(=O)c3[nH]ncc3Nc3ccnc4ccnn34)cc2)CC1 | 100 | 35.1% | 71.1% | 103% | 66.4% | 75.4% | 74.4 | 54.6% | 45.5% | 16%
3 | O=C(Cn1ccnc1)NC(c1ccccc1)c1ccccc1 | 97.5 | 97% | 89.5% | 97.5% | 91.9% | 96.7% | 67.6 | 108% | 107% | 98.4%
4 | CC(NC(=O)C(C)Oc1ccc(Cl)cc1Cl)C(=O)O (stereo not given) | 95.8 | 73.3% | 78.1% | 125% | 109% | 101% | 113 | -9.97% (active) | 139% | 137%
5 | O=C(CSc1nnc(Nc2ccccc2)s1)NCCc1ccc(F)cc1 | 91.7 | 103% | 48.4% | 128% | 107% | 106% | 93.1 | 117% | 103% | 164%
6 | CCC1=C(c2ccc(OC)cc2)C(C)(C)Oc2cc(O)c(CN3CCCC3)cc21 | 85.2 | 77.8% | 55.8% | 94.3% | 82.6% | 83.2% | 59.5 | 69.2% | 66.3% | 9.49% (active)
7 | Cc1cc(CC(=O)O)n(C)c1C(=O)c1ccc(Cl)cc1 | 102 | 109% | 104% | 108% | 101% | 96% | 123 | 95.6% | 98.3% | 107%
8 | CCOC(=O)c1cc(-c2cccnc2)nc2c(Cl)cc(Cl)cc12 | 96.5 | 86.6% | 75% | 75.7% | 73.8% | 105% | 103 | 88.9% | 98.9% | 117%
9 | CCCCCCCCCCCCCCCCCC1=NC(C)(C)CN1CCO | 15.3 | -29.6% (active) | -62.9% (active) | -33.8% (active) | -49.2% (active) | -41% (active) | 117 | -42.9% (active) | -55.7% (active) | -42.7% (active)
10 | CCN1C2=C(SC(=S)C1=C1SC(C(=O)OC)=C(C(=O)OC)S1)SC(=Nc1ccc(OC)cc1)C2=O | 34.7 | -11.8% (active) | -73% (active) | 30.3% | -74.3% (active) | -38.4% (active) | 46 | 4.67% (active) | 13.2% | 19.2%
11 | O=C(Nc1ccc(Cl)cc1)Nc1ccc(Oc2nncc3ccccc23)cc1 | 26.7 | -3.83% (active) | -51.6% (active) | 27.5% | -15.1% (active) | 18.7% | 24.5 | 8.7% (active) | 3.99% (active) | 2.64% (active)
12 | Nc1nc(Cl)c2[nH]cnc2n1 | 99.5 | 92.4% | 93.5% | 103% | 96.4% | 89.4% | 95.1 | 115% | 114% | 95.6%
13 | Cc1ccc(NC(=O)COC(=O)c2ccc(S(=O)(=O)N3CCCCCC3)cc2)cc1 | 111 | 98.7% | 85.8% | 178% | 107% | 108% | 128 | 135% | 127% | 131%
14 | c1ccc(Nc2nnc(-c3cc(-c4cccnc4)n(-c4ccccc4)n3)s2)cc1 | 83 | 87.7% | 56.9% | 88.6% | 81.7% | 46.4% | 74.4 | 72.6% | 56.5% | 67.1%
15 | CN(C)c1ccc2[nH]c3c(C(N)=O)cc(=O)c(=O)c=3oc2c1 | 100 | 54.5% | 56.3% | 111% | 29.7% | 83.2% | 87.7 | 11.9% | 9.08% (active) | 31%
